Calls of active or inactive are those of the source. Unless noted, no rule for the calls is given here.

Assay [1] can be described thus: resazurin metabolic signal in HepG2 cells – cell-based, resazurin fluorescence, 24 h, PK04 Diversity Set, profiling panel (AID 1172). Also: test concentration not given here. To be noted: HepG2 viability, higher = more signal.
Assay [2] is described as follows: budding yeast growth changes without added modifier – OD600, strain BY4716, 24 h, basal condition, primary screen (AID 1173). To be noted: S. cerevisiae BY4716 growth, OD600, 24 h; higher = more signal, called active from +8 up or from −8 down.
Assay [3] can be described thus: viability profiling in MM1S myeloma cells – cell-based, resazurin fluorescence, basal, 24 h, PK04 Diversity Set, profiling panel (AID 1174).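 Also: MM1S multiple myeloma cell line; test concentration not given here.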 The settings on record: higher = more signal, called active from +8 up or from −8 down. In general terms: The colour change of resazurin is a common sign of viable cells or microbes.
Assay [4] deals with Dihydroorotate dehydrogenase (quinone), mitochondrial (Plasmodium falciparum (isolate 3D7)) (UniProt Q08210). The experiment in a line: inhibition of P. falciparum DHODH – biochemical, C-terminal His tag, absorbance 600 nm, primary screen (AID 1175).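 Also: recombinant parasite enzyme with a five histidine tag at its C terminus; test concentration not given here.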 To be noted: PfDHODH enzyme, DCIP absorbance 600 nm; higher = more signal, called active from +8 up or from −8 down.
Chain of Dihydroorotate dehydrogenase (quinone), mitochondrial (Plasmodium falciparum (isolate 3D7)) (Q08210 whole entry, looked up): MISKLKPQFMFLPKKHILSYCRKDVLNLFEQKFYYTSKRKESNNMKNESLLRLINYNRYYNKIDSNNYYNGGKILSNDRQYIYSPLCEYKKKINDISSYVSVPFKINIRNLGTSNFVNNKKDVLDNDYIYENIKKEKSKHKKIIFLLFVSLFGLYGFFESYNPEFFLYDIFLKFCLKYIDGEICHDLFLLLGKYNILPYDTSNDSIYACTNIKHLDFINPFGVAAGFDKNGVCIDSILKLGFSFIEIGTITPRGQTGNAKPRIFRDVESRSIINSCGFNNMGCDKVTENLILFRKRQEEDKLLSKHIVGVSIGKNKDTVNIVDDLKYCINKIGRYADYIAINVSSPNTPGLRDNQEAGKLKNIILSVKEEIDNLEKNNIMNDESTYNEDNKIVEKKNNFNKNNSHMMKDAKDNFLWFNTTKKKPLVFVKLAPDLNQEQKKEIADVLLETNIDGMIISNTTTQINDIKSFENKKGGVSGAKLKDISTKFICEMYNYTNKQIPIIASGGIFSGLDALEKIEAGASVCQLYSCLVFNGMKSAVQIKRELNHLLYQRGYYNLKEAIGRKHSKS
Assay [5] can be described thus: inhibition of PAO1 biofilm formation – strain PAO1, LB-PBS medium, absorbance 600 nm, primary screen (AID 1176). Also: test concentration not given here. To be noted: P. aeruginosa PAO1 growth/biofilm, A600, 12 h; higher = more signal.
Assay [6] is described as follows: growth modulation of vineyard yeast isolate – strain RM11-1a, OD600, basal, 24 h, primary screen (AID 1177).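 Also: cultures grown under basal conditions with no added stressor; test concentration not given here.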 The settings on record: S. cerevisiae RM11-1a growth, OD600, 24 h; higher = more signal, called active from +8 up or from −8 down.
The nature of assay [7]: growth of efflux-deficient E. coli DRC39 – strain DRC39, OD650, 24 h, E. coli filamentation inducers, primary screen (AID 1178).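 Also: growth measured as culture turbidity by optical density at 650 nm; test concentration not given here.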 The settings on record: E. coli DRC39 acrAB, higher = more signal, called active from +8 up or from −8 down.
Assay [8] in a line: growth of efflux-deficient E. coli DRC39 – strain DRC39, OD650, 48 h, E. coli filamentation inducers, primary screen (AID 1179).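 Also: screen aims at cell division blockers that make cells filament.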 To be noted: E. coli DRC39 delta-acrAB growth, higher = more signal, called active from +8 up or from −8 down.
Assay [9] is described as follows: viability profiling in RPMI8226 myeloma cells – cell-based, resazurin fluorescence, basal, 24 h, PK04 Diversity Set, profiling panel (AID 1180).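 Also: RPMI8826 multiple myeloma cell line at 5000 cells per well; test concentration not given here.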 To be noted: higher = more signal.
Assay [10] concerns the target E3 ubiquitin-protein ligase XIAP (Homo sapiens) (UniProt P98170). The experiment in a line: small molecules binding XIAP protein – biophysical, small-molecule microarray, fluorescence 635 nm, primary screen (AID 1181).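 Also: score merges 667 nm emission and signal to noise over triplicate slides.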 To be noted: higher = more signal.

Chain of E3 ubiquitin-protein ligase XIAP (Homo sapiens) (P98170 whole entry, looked up): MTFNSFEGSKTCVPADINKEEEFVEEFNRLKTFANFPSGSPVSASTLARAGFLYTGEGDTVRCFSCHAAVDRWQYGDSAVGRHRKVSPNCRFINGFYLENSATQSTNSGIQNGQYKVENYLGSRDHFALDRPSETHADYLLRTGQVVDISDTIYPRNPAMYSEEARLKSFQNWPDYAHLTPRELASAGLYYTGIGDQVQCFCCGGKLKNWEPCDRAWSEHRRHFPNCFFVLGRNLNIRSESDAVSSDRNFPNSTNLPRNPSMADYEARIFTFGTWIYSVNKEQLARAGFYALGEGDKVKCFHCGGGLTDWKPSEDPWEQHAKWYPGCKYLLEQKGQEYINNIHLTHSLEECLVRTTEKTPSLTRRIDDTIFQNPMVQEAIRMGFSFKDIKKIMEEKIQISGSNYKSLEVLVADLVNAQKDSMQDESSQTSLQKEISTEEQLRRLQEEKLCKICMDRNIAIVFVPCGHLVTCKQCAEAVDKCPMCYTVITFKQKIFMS

For `COCCOC(=O)N1C(=O)[C@@]2(c3cc(C#CCCO)ccc31)[C@H](C(=O)NC[C@H](O)c1ccccc1)[C@H]1C(=O)O[C@H](c3ccccc3)[C@H](c3ccccc3)N1[C@@H]2c1ccc(OCCO)cc1`, the z-score in [1] was 0.76; in assay [2], 0.757 (inactive); in assay [3], 0.857 (inactive); in assay [5], 1.75 (inactive); in assay [6], 1.21 (inactive); in assay [7] it was 0.696 (inactive). Besides, the z-score was -0.567 (inactive) in [8] and 1.43 in assay [9]. The figures for the composite z-score in assay [4] and in assay [10] were -0.689 (inactive) and 0.275, respectively.
On to `C=CC[C@@]1(C(=O)NCc2ccccc2)N=C(c2ccc(OCCCO)cc2)O[C@@H]1c1ccccc1CN=[N+]=[N-]`, for which the z-score was -0.46 in assay [1]; 1.36 (inactive) in assay [2]; -1.89 (inactive) in [3]; 1.1 (inactive) in assay [5]; 2.33 (inactive) in assay [6]; 0.537 (inactive) in [7]. Moreover, the z-score in assay [8] was -0.793 (inactive); in [9], -1.45. Moreover, the composite z-score was 1.63 (inactive) in assay [4] and 0.404 in assay [10].
Turning to `CC(C)NC(=O)[C@@H]1c2ccccc2C(=O)N(C2CCCCC2)[C@H]1c1ccc(CO)cc1`, the z-score in [1] was -0.208; in assay [2], -0.63 (inactive); in [3] it was -0.569 (inactive); in assay [5], 0.36 (inactive); in assay [6] it was 0.052 (inactive); in [7] it was 0.126 (inactive). For the same compound, the z-score is -0.0549 (inactive) in [8] and -0.374 in [9]. Besides, the composite z-score in assay [4] is -0.131 (inactive); in assay [10], 0.0124.
For `C=CCC(OC(C)=O)[C@@H]1[C@@H](N(Cc2ccc(-c3ccccc3)cc2)C(=O)c2ccc(C)cc2)c2cc(OCCCO)ccc2N1C(=O)c1ccc2ccccc2n1` (stereo not given in full), the z-score in [1] was 1.53; in [2], -0.769 (inactive); in assay [3], 1.3 (inactive); in [5], 0.833 (inactive); in assay [6], -1.99 (inactive); in [7], 2.06 (inactive). Moreover, the z-score in assay [8] is 1.82 (inactive); in assay [9] it was 0.924. The composite z-score in assay [4] was -0.772 (inactive); in assay [10], -0.0663.
As for `O=C1O[C@H](c2ccccc2)[C@H](c2ccccc2)N2[C@H]1[C@@H](C(=O)NC[C@H](O)c1ccccc1)[C@]1(C(=O)Nc3ccc(C#CC4=CCCCC4)cc31)[C@H]2c1ccc(O)cc1`, the z-score in [1] was -0.654; in [2] it was -0.48 (inactive); in assay [3] it was -1.78 (inactive); in assay [5], 2.02 (inactive); in assay [6], 1.62 (inactive); in assay [7], 0.146 (inactive). Further, the z-score in [8] was 0.165 (inactive); in [9], -3.63. Besides, the composite z-score is -2.16 (inactive) in [4] and -0.124 in [10].
Regarding `C=CCN1C(=O)[C@]2(COC(c3ccc(OCCCO)cc3)=N2)Cc2ccccc21`, the z-score in [1] was 0.653; in assay [2], -1.8 (inactive); in assay [3], -0.99 (inactive); in assay [5], 0.286 (inactive); in [6], -0.675 (inactive); in assay [7], 0.695 (inactive). Moreover, the values for the z-score in assay [8] and in assay [9] were 1.54 (inactive) and -0.126, respectively. Also, the figures for the composite z-score in assay [4] and in assay [10] were -1.5 (inactive) and 0.0933, respectively.
Take `COc1ccc([Si](C)(C)[C@H]2[C@H](CC(=O)N3Cc4ccccc4C[C@H]3CO)O[C@@]3(C(=O)N(Cc4cccc(I)c4)c4ccccc43)[C@@H]2C)cc1`: the z-score in [1] is -0.779; in [2] it was -1.08 (inactive); in [3] it was -2.22 (inactive); in assay [5] it was 1.13 (inactive); in assay [6], 1.55 (inactive); in [7], 0.517 (inactive). Further, the z-score was -0.152 (inactive) in assay [8] and -1.59 in [9]. Moreover, the results for the composite z-score in assay [4] and in assay [10] were -1.01 (inactive) and -0.157, respectively.
Consider `CN1C(=O)C2C=CC(C(O)c3ccccc3)N(NC(=O)OC(C)(C)C)C2C1=O` (stereo not given), for which the z-score was -1.24 in [1]; 1.34 (inactive) in assay [2]; -0.749 (inactive) in [3]; 0.31 (inactive) in assay [5]; 1.18 (inactive) in assay [6]; -0.68 (inactive) in [7]. The z-score in assay [8] was -0.454 (inactive); in assay [9], -0.0265. Also, the composite z-score was 0.802 (inactive) in [4] and 0.0338 in assay [10].
Turning to `COCCOC(=O)N1C(=O)[C@@]2(c3ccccc31)[C@H](C(=O)N1CCCCCCC1)[C@H]1C(=O)O[C@H](c3ccccc3)[C@H](c3ccccc3)N1[C@@H]2c1ccccc1OCCO`, the z-score in assay [1] is -0.415; in assay [2], 0.406 (inactive); in assay [3], -0.89 (inactive); in [5], 3.81 (inactive); in [6] it was 1.79 (inactive); in assay [7], -0.38 (inactive). For the same compound, the figures for the z-score in assay [8] and in [9] were 0.0795 (inactive) and -0.201, respectively. Moreover, the composite z-score in assay [4] is -0.089 (inactive); in assay [10], 0.496.
Take `CN(C)CCCC[C@@H]1NC(=O)[C@@H]2C[C@H](C(=O)NCCCCCCN)[C@H](c3ccc(O)cc3)N2C1=O`: the z-score was -1.14 in assay [1]; 0.531 (inactive) in [2]; 0.427 (inactive) in assay [3]; 0.643 (inactive) in assay [5]; 0.793 (inactive) in [6]; 0.254 (inactive) in [7]. In addition, the z-score is -0.234 (inactive) in [8] and 0.109 in assay [9]. Besides, the values for the composite z-score in [4] and in assay [10] were -2.06 (inactive) and -0.157, respectively.
Regarding `O[C@@H](Cc1ccccc1)[C@@H](/C=C/c1ccccc1)NCc1ccccc1Br`, the z-score was 0.13 in [1]; -6.87 (inactive) in assay [2]; 0.119 (inactive) in assay [3]; -0.107 (inactive) in assay [5]; -0.955 (inactive) in assay [6]; 0.429 (inactive) in assay [7]. Further, the figures for the z-score in [8] and in assay [9] were -0.21 (inactive) and 0.115, respectively. Moreover, the composite z-score is -1.05 (inactive) in assay [4] and -0.214 in assay [10].

The values above are taken from PubChem BioAssay.
